This note sets out measurements from PubChem BioAssay (NCI).

SMILES strings stand for the structures. About 83,000 compounds went through this panel and 20% of them were active in at least one assay; those are over-represented in the sample as a whole.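 Cells were grown in 96-well plates and exposed to the test compound at a single concentration for 48 hours; results are reported as percent growth, with values below 10 considered active.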 A number with no mark means an inactive call. Activity calls are given as the source filed them.

Common to all, as to assay: NCI-60 one-dose screen, 48 h (100 = growth as untreated, 0 = no growth, -100 = all killed)
Holding throughout (conditions): 10 µM unless noted

Test [1] has as its system NCI-H23 lung.
Test [2] deals with NCI-H226 lung.
Test [3] deals with NCI-H322M lung.
Test [4] deals with HOP-62 NSCLC.
Test [5] deals with NCI-H460 lung.
The subject of test [6] is HOP-92 NSCLC.
Test [7] deals with NCI-H522 lung.
The subject of test [8] is A549/ATCC NSCLC.
The test system of test [9] is 786-0 renal.
For test [10], the system named is COLO 205 colon.

For `Nc1cc(N)c(S(=O)(=O)O)cc1N=Nc1cc([N+](=O)[O-])ccc1O`, the growth in test [1] was 94.5%; in test [2], 101%; in test [3] it was 94.9%; in test [4] it was 90.6%; in test [5] it was 104%; in test [6], 89.4%. For the same molecule, the growth in [7] is 88.3%; in [8], 95.7%; in [9], 110%; in test [10] it was 108%.

With `CCCS(=O)(=O)Nc1ccc(F)c(C(=O)c2c[nH]c3ncc(-c4ccc(OCCCC5CCCCN5)nc4)cc23)c1F` (stereo not given), the growth in [1] was 80.7%; in test [2], 69.9%; in test [3] it was 97.8%; in test [4], 65.5%; in test [5] it was 79.9%; in test [6], 4.71% (active). The growth in test [7] is 59.5%; in [8] it was 83.5%; in test [9], 78.7%; in test [10], 2.52% (active).

As to `CCN(CC)CC#CCOC(=O)[C@]1(C)CCC[C@]2(C)[C@H]3C[C@H]4C(C(C)C)=C[C@]3(CC[C@H]21)[C@@H]1C(=O)CCC(=O)[C@@H]14`, the growth in [1] is 57.3%; in [2], 76.2%; in test [3], 87.7%; in [4], 79.2%; in test [5], 59.2%; in test [6] it was 57%. In addition, the growth is 29.5% in [7], 48.1% in test [8], 54.1% in test [9] and 36.2% in [10].

On to `Cc1ccccc1NC(=O)c1sc2nc(C)c(C(C)O)cc2c1N` (stereo not given), for which the growth in [1] is 79%; in [2], 88.6%; in test [3], 86%; in test [4] it was 45.1%; in [5], 35.4%; in test [6] it was 47.3%. Moreover, the growth in test [7] is 32.8%; in test [8], 36.2%; in [9] it was 57%; in test [10], 40.5%.

`N#CC1C(c2ccc(Cl)cc2)=Nc2c(c(-c3ccccc3)nn2-c2ccccc2)C12C(=O)Nc1ccc(Cl)cc12` (stereo not given): the growth is 50.7% in test [1]; 61.5% in test [2]; 79.2% in test [3]; 57.9% in test [4]; 22.3% in [5]; -8.89% (active) in [6]. In addition, the growth in test [7] is 55.9%; in test [8], 27.2%; in test [9] it was 42.9%; in [10] it was 51%.

With `NCCN1CCNCC1`, the growth in test [1] was 94.6%; in [2], 89.6%; in test [3] it was 116%; in test [4] it was 103%; in test [5] it was 108%; in [6], 100%. Moreover, the growth in [7] is 91.4%; in [8], 102%; in test [9], 101%; in test [10], 122%.

`O=C(Nc1nc(-c2ccccc2)cs1)c1cc(-c2ccc(Br)cc2)nc2ccccc12`: the growth in test [1] was 51.6%; in [2] it was 46.3%; in test [3] it was 81.5%; in test [4], 57.1%; in [5], 31.3%; in test [6], 6.1% (active). The growth in [7] is 43.5%; in test [8], 36.5%; in test [9], 65.4%; in test [10], 56.2%.

On to `COC(=O)c1cncc(C(=O)Nc2ccc(-n3cnc4ccccc43)cc2)c1`, for which the growth in test [1] was 102%; in test [2] it was 89.6%; in [3], 95.6%; in [4], 94.8%; in test [5], 96.9%; in test [6], 86.7%. The growth in test [7] is 84%; in [8], 94.4%; in test [9], 105%; in [10], 106%.

Regarding `COc1ccc(-c2cc(-c3nnc(SCC(=O)Nc4ccc(C(C)=O)cc4)o3)c3ccccc3n2)cc1`, the growth in test [1] is 0.0219% (active); in test [2] it was 17.1%; in test [3], 79.9%; in test [4] it was -33.9% (active); in test [5] it was -54.4% (active); in test [6], -10.1% (active). For the same molecule, the growth in [7] was -28.7% (active); in test [8], 22.3%; in test [9] it was -72.3% (active); in test [10], 21.7%.

Consider `COc1ccc2c(c1)C1(C(=O)N2)C(C#N)=C(c2ccccc2)Nc2c1c(-c1ccccc1)nn2-c1ccccc1` (stereo not given), for which the growth in test [1] is 51.1%; in test [2], 101%; in [3], 60.4%; in [4] it was 66.9%; in [5], -26.1% (active); in test [6], 55.6%. The growth in test [7] is 85.9%; in [8], 36.3%; in test [9], 62.4%; in test [10], 60.1%.

`C=C(C)[C@@H]1CC[C@]2(C(=O)O)CC[C@]3(C)[C@H](CC[C@@H]4[C@@]5(C)C[C@@H](CC#Cc6ccccc6)C(=O)C(C)(C)[C@@H]5CC[C@]43C)[C@@H]12`: the growth in test [1] is 25.2%; in test [2], 28.5%; in [3], 31.9%; in test [4], 32.5%; in [5], 24.1%; in test [6] it was 48.2%. The growth was 11.6% in test [7], 25.3% in test [8], 35.3% in test [9] and 20.8% in test [10].

In the case of `CCCCCOC(=O)c1ccccc1O`, the growth was 112% in test [1]; 97.8% in [2]; 101% in [3]; 85.4% in test [4]; 108% in test [5]; 88% in test [6]. For the same molecule, the growth was 87.4% in test [7], 96.2% in test [8], 94.4% in test [9] and 120% in test [10].

As for `CC[C@]12C=CCN3CC[C@@]4(c5ccc(OC)cc5N(C)[C@H]4[C@@](O)(C(=O)OC)[C@@H]1OC(=O)CCC(=O)O[C@H]1CC[C@H]4[C@@H]5CC[C@H]6CC(=O)CC[C@]6(C)[C@H]5CC[C@]14C)[C@@H]32`, the growth in test [1] was 38.5%; in test [2] it was 35.4%; in test [3], 68.3%; in test [4], 32.7%; in [5], 13.8%; in test [6], -2.92% (active). The growth in test [7] was 2.12% (active); in [8] it was 13.2%; in test [9], 30.8%; in test [10] it was -22.1% (active).

As for `CCOCc1nc2ccccc2c(=O)[nH]1`, the growth in test [1] was 94.7%; in test [2] it was 91.7%; in test [3] it was 100%; in [4], 102%; in [5] it was 101%; in test [6] it was 102%. The growth in test [7] is 91.3%; in test [8] it was 100%; in test [9], 103%; in [10] it was 108%.

Turning to `COc1ccccc1N1CCN(CCCOc2ccc(C(=O)/C=C3/C(=O)Nc4ccccc43)cc2)CC1`, the growth was 45.3% in test [1]; 53% in [2]; 88.7% in test [3]; 38.2% in test [4]; 66.4% in test [5]; 18.2% in [6]. For the same molecule, the growth is 65.9% in [7], 76% in [8], 45.7% in test [9] and 65.5% in test [10].

Regarding `COc1ccc(Cl)c([N+](=O)[O-])c1`, the growth in test [1] was 98.5%; in [2], 101%; in test [3] it was 98.8%; in test [4], 93.4%; in [5], 108%; in test [6] it was 98%. The growth in test [7] was 95.7%; in [8], 99.6%; in [9] it was 99.2%; in test [10], 116%.

Take `Nc1ccccc1NS(=O)(=O)c1ccc(Cl)cc1`: the growth is 94.5% in test [1]; 103% in [2]; 81.9% in test [3]; 106% in test [4]; 104% in test [5]; 78.8% in test [6]. The growth is 85.2% in test [7], 107% in test [8], 98% in test [9] and 104% in test [10].

For the molecule `O=c1c2ccccc2oc2ccc(OCCCCCCN3CCCCCC3)cc12`, the growth in [1] is 39.2%; in test [2] it was 74.1%; in test [3], 74.3%; in [4], 74.1%; in test [5], 35%; in test [6] it was 74.6%. Further, the growth in test [7] is 46%; in test [8], 40.4%; in test [9], 27.1%; in test [10], -5.01% (active).

Turning to `C#C[C@@]1(O)[C@@H](CO)O[C@@H](n2cc(Cl)c3c(N)ncnc32)[C@@H]1O`, the growth in test [1] is 0.604% (active); in [2], 1.13% (active); in test [3], -3.01% (active); in test [4], -4.82% (active); in test [5], -19.1% (active); in test [6] it was -27.1% (active). Also, the growth in test [7] was -29% (active); in test [8] it was -31.1% (active); in [9], -58.8% (active); in [10] it was -39.4% (active).

Consider `CC(C)(C)c1ccc(O)c(Cc2cc(C(C)(C)C)ccc2O)c1`, for which the growth was 94.7% in [1]; 89.9% in test [2]; 102% in [3]; 85.9% in test [4]; 104% in test [5]; -39.4% (active) in test [6]. The growth in test [7] is 87%; in [8], 92.4%; in test [9], 94.2%; in test [10] it was 110%.

Regarding `COc1cc(/C=C/C(=O)/C=C/c2cc3ccc(Cl)cc3n(Cc3ccccc3)c2=O)ccc1O`, the growth in [1] was -20.6% (active); in [2], -6.08% (active); in [3] it was 23.9%; in [4], -6.74% (active); in [5] it was -29.1% (active); in test [6], -5% (active). Besides, the growth in test [7] is -37.6% (active); in [8], -3.99% (active); in test [9], -55.7% (active); in [10], 7.89% (active).

Regarding `C=C1C(=O)O[C@H]2[C@H]1CC/C(COC(=O)CCC(=O)OC/C1=C/CC[C@@]3(C)O[C@H]3[C@H]3OC(=O)C(=C)[C@@H]3CC1)=C\CC[C@@]1(C)O[C@@H]21`, the growth in [1] was 58.5%; in [2] it was 84.3%; in test [3] it was 96.1%; in test [4], 85.7%; in [5] it was 93.9%; in test [6] it was -1.85% (active). Besides, the growth was -69.2% (active) in test [7], 88.7% in [8], 40.7% in [9] and -55% (active) in test [10].

On to `COCCOCCOCc1n(Cc2ccc3ccccc3n2)c2ccccc2[n+]1Cc1ccc2ccccc2n1`, for which the growth in test [1] was 12.7%; in test [2], 37.9%; in test [3], 47.4%; in test [4], 20.8%; in [5], 16.5%; in test [6], -22.1% (active). Besides, the growth was -1.7% (active) in test [7], 39.4% in test [8], 77.8% in test [9] and -31.4% (active) in test [10].

`S=C(Nc1ccccc1)c1ccccn1`: the growth is 87.5% in [1]; 94.7% in test [2]; 101% in test [3]; 75.2% in test [4]; 100% in [5]; 84.6% in test [6]. Also, the growth is 74.4% in test [7], 91.7% in test [8], 96.5% in test [9] and 67.9% in test [10].

With `Oc1c(CCl)cc(Cl)cc1Cc1cc(Cl)cc(Cc2cc(Cl)cc(CCl)c2O)c1O`, the growth is 5.68% (active) in test [1]; 32.4% in [2]; 4.12% (active) in test [3]; 57.2% in [4]; 11.9% in test [5]; -18.3% (active) in test [6]. Moreover, the growth in test [7] is -10.9% (active); in test [8], 46.5%; in test [9], 55.3%; in [10] it was 68.3%.

Regarding `Cc1cc(Cl)cc(CN(Cc2ccccc2)Cc2c(O)ccc3ccccc23)c1O`, the growth in test [1] was 93.6%; in [2] it was 104%; in [3], 95.7%; in test [4], 92.3%; in [5] it was 104%; in test [6] it was 83.7%. Besides, the growth in test [7] is 83%; in test [8], 98%; in [9], 103%; in [10], 115%.
